109 compounds from PubChem BioAssay AID485313 (National Center for Advancing Translational Sciences (NCATS), 2010) can be followed below.

The structures appear in SMILES notation. About 7,600 (2.4%) of roughly 320,000 compounds were called active. Another 3% or so got no clear call; they are omitted. This excerpt belongs to a sample that is enriched for actives. Unmarked numbers belong to inactive results. Calls follow the shape of the dose curve; as a rule, active = well fitted activation curve with a large enough effect; inconclusive = small, poorly fitted or top-dose-only effect; inactive = no such curve, though single readings can be large or run the other way.
Potency is read from the fitted curve at half-maximal effect.

A short description of the assay: qHTS Assay for NPC1 Promoter Activators. Also: nearly all actives have a fitted effect of over 60% in size.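 As to activation: reporter is driven by a mutant NPC1 promoter; % of control where 0% means no effect.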 As to conditions: Huh7 NPC1 promoter luciferase reporter, 24 h; series mostly up to 9.22 µM; activation: at the top concentration. The method in brief: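 Cells: Huh7 expressing luciferase under the NPC1 promoter, 1500/well. Seeded 2 h, compound added, incubated 24 h at 37 °C. Luciferase reagent, 10 min ambient, then luminescence.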
Regarding `O=C(COC(=O)c1c(Cl)cccc1Cl)Nc1cccc(S(=O)(=O)NC2=NCCCCC2)c1`, the “activation” value was 0.228%.

For `COc1ccc(Cc2nnc(N/N=C/c3ccccc3O)[nH]c2=O)cc1OC`, the “activation” value was -20.3%.

Regarding `COc1ccccc1C(=O)NCC(=O)OCC(=O)Nc1nnc(-c2ccccc2)o1`, the “activation” value was -2.61%.

For `O=C(COC(=O)c1cc(S(=O)(=O)N2CCOCC2)ccc1Cl)NCCc1ccccc1`, the “activation” value is 1.28%.

For the compound `Cc1ccc(NC(=O)Nc2ccc3oc(C)nc3c2)cc1`, the Potency is 1.12 µM (active).

Regarding `Cc1cccc(NC(=O)NC(=S)NC(=O)c2ccccc2)c1`, the “activation” value is 2.7%.

Turning to `Cc1nc(C)c(C(=O)Nc2ccc(C)c(F)c2)o1`, the “activation” value was 9.51%.

Consider `CCN(CC)C(=O)c1nc[nH]c1C(=O)N(C)Cc1ccccc1`, for which the “activation” value was -3.28%.

Regarding `Cc1c2cnn(CC(=O)NCCCN3CC(C)CC(C)C3)c(=O)c2c(C)n1Cc1ccc(Cl)cc1` (centres undefined), the “activation” value is -0.386%.

For the compound `CC(=O)C1(C)N(O)C(C)(C)C(c2cccs2)=[N+]1[O-]` (centres undefined), the Potency is 0.1 µM (active).

`C=CCNC(=O)c1ccc2c3n(nc2c1)-c1ccc(C)cc1CO3`: the Potency was 0.501 µM (active).

As to `CCc1ccc2oc(-c3ccc(N)cc3)nc2c1`, the Potency was 0.708 µM (active).

In the case of `COc1ccc(/C=N/OCC(=O)N(Cc2ccccc2)c2ccccc2C(=O)O)cc1`, the “activation” value is -3.19%.

Regarding `CCCn1c(CCNc2nc(-c3ccc(OC)cc3)cs2)nc2ccccc21`, the “activation” value is 2.48%.

With `O=C(O)c1ccccc1N=N/C(=N/Nc1cc(S(=O)(=O)O)ccc1O)c1ccccc1`, the “activation” value is 10.8%.

For the compound `CC(C)N(C(=O)CN1CCN(S(=O)(=O)c2ccc(Br)s2)CC1)C(C)C`, the “activation” value is -2.79%.

As to `COc1ccc(S(=O)(=O)N2CCOCC2)cc1NC(=O)Cc1coc2cc(C)ccc12`, the “activation” value was -2.11%.

Take `Cc1nc(N)sc1N=Nc1c(C)n(C)n(-c2ccccc2)c1=O`: the “activation” value is 0.337%.

As for `CCOc1cccc(/C(O)=C2/C(=O)C(=O)N(CCOC)C2c2ccncc2)c1` (centres undefined), the “activation” value is -3.35%.

On to `CN(Cc1ccccc1)S(=O)(=O)c1nnc(NC(=O)c2ccccc2F)s1`, for which the “activation” value is 1.08%.

Turning to `COc1ccc2nc(NC(=O)NC3CCCCC3)sc2c1`, the Potency is 3.16 µM (active).

Turning to `Cc1ccc(C(=O)O/N=C(\N)c2ccccn2)cc1Cl`, the Potency was 1.58 µM (active).

`COc1ccc(/C(C)=N/NC(=O)c2ccc3nc[nH]c3c2)cc1`: the “activation” value is -2.23%.

On to `O=C(Nc1nc2ccccc2s1)c1ccc2c(c1)OCO2`, for which the Potency is 0.562 µM (active).

For `O=C(Nc1cccc(S(=O)(=O)Nc2ccc(Cl)cc2)c1)c1ccc2c(c1)OCCO2`, the “activation” value was -14.5%.

Take `O=C(CNS(=O)(=O)c1ccc2ccccc2c1)Nc1ccc(F)c(F)c1F`: the “activation” value was -5.75%.

Regarding `CN(C)C(=O)c1ccc(NC(=O)COC(=O)c2cc3c(s2)CCCCC3)cc1`, the “activation” value was -5.23%.

As to `CC(C)(C)OC(=O)N/N=C/c1ccc(C(=O)O)cc1`, the “activation” value is 0.842%.

With `CCCc1nc2ccccc2c(=O)n1NC(=O)c1c(O)c2ccccc2[nH]c1=O`, the “activation” value was -0.169%.

Regarding `COc1ccc(C(=O)/C=C/Nc2ccccn2)cc1`, the Potency was 0.1 µM (active).

In the case of `CCN1CCN(C(=O)CSc2ccc(C)cc2)CC1`, the “activation” value is 29.7%.

With `O=C(CSc1nc2ccccc2c(=O)n1CCCO)NC1CC1`, the “activation” value is -1.34%.

Regarding `Cc1cccc(C(=O)O)c1[N+](=O)[O-]`, the “activation” value is 1.58%.

Consider `COc1ccc(NC(=O)CC2SC(N3CCCCC3)=NC2=O)cc1OC` (centres undefined), for which the “activation” value was -0.702%.

As for `CCOc1ncccc1C(=O)OCC(=O)N1c2ccccc2CC1C` (centres undefined), the “activation” value was -6.3%.

As to `CS(=O)(=O)N1CCc2nc(-c3ccccc3)sc2C1`, the Potency was 2.51 µM (active).

As to `CNS(=O)(=O)c1cccc(C(=O)OCC(=O)N2c3ccccc3NC(=O)C2(C)C)c1`, the “activation” value is -0.887%.

On to `O=C(CN1CCCSc2ccccc21)N1CCN(S(=O)(=O)c2ccccc2)CC1`, for which the “activation” value is -2.36%.

As to `CCn1c2ccc(F)cc2c2nnc(SCCN3CCOCC3)nc21`, the “activation” value is -1.8%.

With `CC(NC(=O)Nc1cccc([N+](=O)[O-])c1)c1ccc2c(c1)OCO2` (centres undefined), the “activation” value was -3.91%.

Consider `CCOC(=O)CSc1nnc(-c2cccc(Br)c2)o1`, for which the “activation” value was -1.59%.

As to `COc1ccc(/C=N/OCc2ccccc2C#N)c(OC)c1`, the Potency is 3.98 µM (active).

Regarding `CC(=O)Nc1ccc(NC(=O)C(NS(=O)(=O)c2ccc3c(c2)OCCO3)C(C)C)cc1` (centres undefined), the “activation” value is -1.18%.

In the case of `CSCCC(NC(=O)c1ccco1)C(=O)NCCc1ccc(F)cc1` (centres undefined), the “activation” value is 0.568%.

For `COc1ccc(NC(=O)Nc2cccc3cccnc23)cc1`, the “activation” value is 16.2%.

Consider `Cc1ccc(S(=O)(=O)N(NC2=NS(=O)(=O)c3ccccc32)C(=O)c2ccccc2)cc1`, for which the “activation” value is -4.49%.

In the case of `O=C(c1cn(-c2ccccc2)nc1-c1cccnc1)N1CCN(S(=O)(=O)c2ccccc2F)CC1`, the “activation” value is -2.08%.

In the case of `Cc1ccc(NC(=O)c2cccs2)cc1S(=O)(=O)N(C)C`, the “activation” value was 1.03%.

As to `COc1ccccc1C(=O)NCC(=O)NCCSc1ccc(Br)cc1`, the “activation” value is -3.89%.

For `CCOc1ccc(S(=O)(=O)N2CCC(C(=O)NCC(=O)Nc3cccc(Cl)c3C)CC2)cc1`, the “activation” value is -2%.

Regarding `COc1ccccc1CC(=O)Nc1ccc(F)cc1F`, the “activation” value was 1.66%.

For the compound `CC(=O)c1ccc(N2Cc3ccccc3C2)cc1`, the Potency is 2.51 µM (active).

As to `CC(=O)c1sc(NC(=O)CCN2C(=O)C3CC=CCC3C2=O)nc1-c1ccccc1` (centres undefined), the “activation” value was 1.1%.

For `CCOc1ccc(NC(=S)N2CCC(NC(=O)c3ccccc3)CC2)cc1`, the “activation” value is -3.36%.

On to `Cc1cccc(C)c1NC(=O)COC(=O)c1c(C)nn(-c2ccccc2)c1C`, for which the “activation” value is -0.881%.

Take `CCN(c1cccc(C)c1)S(=O)(=O)c1ccc(-c2coc(C)n2)cc1`: the “activation” value is -3.28%.

In the case of `O=C(NC1CCCC1)c1cc(-c2ccccc2)on1`, the Potency was 1.26 µM (active).

On to `CC(=O)c1cc(C#N)c(SCC(=O)C(C)(C)C)nc1C`, for which the Potency is 3.16 µM (active).

Turning to `Cc1cnc(CN(C)C(=O)C2CCC(=O)N(CCc3cccc(F)c3)C2)[nH]1` (centres undefined), the “activation” value was -4.93%.

Turning to `CC(C(=O)N(C)CC(=O)Nc1ccccc1C(F)(F)F)N1C(=O)c2ccccc2C1=O` (centres undefined), the “activation” value is -1.83%.

Turning to `CC(=O)c1ccccc1NC(=O)C1CC(=O)N(c2ccc3c(c2)OCCO3)C1` (centres undefined), the “activation” value was -3.76%.

As for `CCOc1ccc(NC(=O)CN(C)C(=O)Cn2c(=O)cnc3ccccc32)cc1OCC`, the “activation” value is -0.76%.

As for `COc1ccc(-c2noc(CSc3ccc(C)cc3)n2)cc1`, the “activation” value is -2.46%.

With `O=C(NCC1CCC(C(=O)O)CC1)OCc1ccccc1` (centres undefined), the “activation” value is 2.31%.

On to `COc1ccc(C2Nc3ccccc3C(=O)N2c2ccc(Cl)cc2)cc1Cn1cc([N+](=O)[O-])cn1` (centres undefined), for which the Potency is 3.98 µM (active).

Take `CCOC(=O)c1c(C)[nH]c(C(=O)OCC(=O)N2CCCC2=O)c1C`: the “activation” value is -3.33%.

On to `O=C(/C=C/NCc1ccc(F)cc1)c1ccccc1`, for which the “activation” value was -4.79%.

In the case of `O=C(Oc1cccc(NC2=NS(=O)(=O)c3ccccc32)c1)c1ccncc1`, the “activation” value is 2.13%.

Turning to `Cc1cc(/C=C(/C#N)C(=O)Nc2ccc(Cl)cc2)c(C)n1-c1cccnc1`, the “activation” value is 11.6%.

For the compound `COc1ccccc1-c1oc2ccccc2c1C#CCCCCO`, the “activation” value was -1.8%.

Regarding `Cc1ccc(-c2cn(S(=O)(=O)c3cccc([N+](=O)[O-])c3)nc2N)cc1`, the “activation” value is -1.34%.

For `CCOc1ccc(/C(O)=C2\C(=O)C(=O)N(c3ccc(OC)cc3)C2c2ccccc2[N+](=O)[O-])cc1` (centres undefined), the Potency is 0.398 µM (active).

In the case of `O=C(CSc1nnc(COc2ccc(Cl)cc2)n1Cc1ccco1)N1CCNC1=O`, the “activation” value is -9.88%.

For the compound `CCCCN(C(=O)C(CCSC)N1C(=O)c2ccccc2C1=O)c1c(N)n(CCC)c(=O)[nH]c1=O` (centres undefined), the “activation” value is -1.59%.

As to `NS(=O)(=O)c1ccc2nc(NC(=O)C3=COCCO3)sc2c1`, the Potency was 1.78 µM (active).

Consider `CCC(=O)Nc1ccc2c(c1)nc(CCN1CCN(c3ccccn3)CC1)n2C`, for which the “activation” value was -10.8%.

`CC(=O)c1ccc(OCCCC(=O)Nc2ccc(C)c(S(=O)(=O)N3CCOCC3)c2)cc1`: the “activation” value is -8.15%.

Turning to `Clc1ccc(-n2nnnc2-c2cnc(-c3ccccn3)nc2-c2cccs2)cc1`, the “activation” value was 0.256%.

`O=C(/C=C/c1cccc([N+](=O)[O-])c1)OCC(=O)N1CCOCC1`: the “activation” value was -3.3%.

`Cc1cccc(NC(=O)/C=C/c2ccc3c(c2)OCO3)n1`: the Potency is 1.41 µM (active).

On to `Cc1cccc(C)c1OCCN1CCOCC1`, for which the “activation” value is -0.225%.

With `Cc1n[nH]c(=O)c2c(NC(=O)CSc3cc(Cl)ccc3Cl)oc(C)c12`, the “activation” value is 2.7%.

Take `CCOC(=O)CSc1nnc(NC(=O)c2cccc(S(=O)(=O)N3CCCC3)c2)s1`: the “activation” value is -5.45%.

Regarding `CSc1ccccc1C(=O)OCC(=O)N1CCN(C(C)=O)CC1`, the “activation” value was -1.56%.

Take `Cc1cccc(NC(=O)CN2CCN(C(=O)C3CCN(C(=O)/C=C/c4ccccc4)CC3)CC2)c1C`: the “activation” value was 11.6%.

Regarding `C=C(C)C(=O)Nc1cccc(C2=NOC3(C2)C[C@H](C(N)=O)N(C(=O)C(c2ccccc2)c2ccccc2)C3)c1` (some centres undefined), the “activation” value is -5.61%.

Turning to `CC(OC(=O)CN1C(=O)c2ccccc2C1=O)C(=O)c1ccccc1` (centres undefined), the “activation” value was 0.525%.

For `CCC(=O)NC(=S)Nc1ccc(NC(=O)c2ccco2)c(Cl)c1`, the “activation” value is 4.41%.

For `O=C(Nc1ccccc1)N1CCC(C(=O)N2CCN(Cc3ccccc3)CC2)CC1`, the “activation” value is 3.24%.

On to `CCNc1nc(-c2cc3ccccc3o2)cs1`, for which the Potency is 2.82 µM (active).

On to `COc1cccc(CNC(=O)CN2C(=O)NC(Cc3ccccc3)(c3ccccc3)C2=O)c1` (centres undefined), for which the “activation” value was -5.69%.

In the case of `CCOC(=O)c1cc(-c2ccccc2C)n(Cc2cc(C)no2)n1`, the “activation” value was 0.676%.

In the case of `CC(=O)NCc1ccc(-c2csc(NC(=O)CCCc3nc4ccccc4c(=O)[nH]3)n2)cc1`, the “activation” value is -1.72%.

`COc1ccccc1CNC(=O)CCCN1C(=O)NC2(CCCC2)C1=O`: the “activation” value was -1.89%.

Consider `Cc1cc(NC(=O)c2ccc(F)cc2)ccc1NC(=O)c1ccco1`, for which the “activation” value was 8.51%.

Regarding `c1ccc(-c2cc(-c3ccccc3)[nH]n2)cc1`, the “activation” value is 26.3%.

In the case of `C/C(=N\NC(=O)c1nc(C)cc(C)n1)c1ccccc1`, the Potency was 1.58 µM (active).

On to `N#Cc1ccccc1NC(=O)c1cccc(COc2ccc(Cl)cc2Cl)c1`, for which the Potency was 0.316 µM (active).

As for `Nc1c(C(=O)OCC(=O)Nc2ccc(OC(F)F)cc2)[nH]c(=O)[nH]c1=O`, the “activation” value is 0.835%.

Take `COc1ccc(CNC(=O)CN2C(=O)NC3(CCCc4sccc43)C2=O)cc1` (centres undefined): the “activation” value is -0.775%.

As to `O=C(Nn1cnc2ccccc2c1=O)c1ccccc1`, the “activation” value is 1.3%.

`C=CCC1(CC=C)CCCN1C(=O)c1cc(COc2ccc(-n3cncn3)cc2)on1`: the “activation” value was -27%.

Regarding `COc1cc(OC)cc(-c2nc(=S)n3ccsc3n2)c1`, the “activation” value is 9.02%.

As for `COc1cc(C(C)=O)ccc1OC(C)C(=O)Nc1ccc(S(=O)(=O)N2CCCC2)cc1` (centres undefined), the “activation” value was 0.351%.

Regarding `COc1ccc(S(=O)(=O)N2CCN(C(C)C(=O)Nc3ccc(C(C)C)cc3)CC2)cc1` (centres undefined), the “activation” value is -1.01%.

As to `Nc1c(N(CCCO)C(=O)C2CCCC2)c(=O)[nH]c(=O)n1Cc1ccccc1`, the “activation” value is 0.384%.

Take `COc1ccc2c(c1OC)C(=O)N(c1ccc(O)cc1)C2`: the Potency was 2.82 µM (active).

`O=C(O)/C=C/c1ccc2c(c1)OCCO2`: the “activation” value is -0.0021%.

Turning to `CCCCc1ccc(NS(=O)(=O)c2cccc(C(=O)N3CCCN(C)CC3)c2)cc1`, the “activation” value was -2.91%.
